Source: PubChem BioAssay
TAG inh = reduces triacylglycerol accumulation in H9c2 cells; Nile Red lipid (TAG) fluorescence; cells loaded with 200 µM oleic acid; 230,000 tested, 0.66% active; inhibition, % at 12.5 µM;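 active = pattern-corrected inhibition of lipid staining of at least 50% with the nuclear-stain viability signal not falling by more than 50%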;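 note: 0% = DMSO wells and 100% = triacsin C control wells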
Kir21 inh = inhibitors of mouse Kir2.1 inward-rectifier potassium channel; HEK293-Kir2.1, FluxOR thallium flux fluorescence; hits give low values; B-score at 10 µM; 310,000 tested, 0.85% active;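 active = fluorescence ratio B-score at or below minus 3 SD of library scores, with starting-brightness B-score within 2 SD, cut at about -4.2 in these data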;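 note: channel flux triggered by added potassium and thallium sulfate stimulus; B-score of peak minus minimum fluorescence over baseline after thallium stimulus; more negative B-score means stronger Kir2.1 block with less thallium influx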
CHT inh = human CHT choline transport inhibition; AID 488975; CHT-expressing cells, membrane potential dye, choline response; hits give low values; B-score at 10 µM; 310,000 tested, 0.86% active; Q9GZV3;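 active = B-score over 3 SD under the library average, and starting fluorescence ratio not unusually high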;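 note: choline stimulus applied at its EC90 after an EC20 pre-addition; B-score computed on integrated fluorescence ratio after choline addition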
Target sequence (Q9GZV3 whole entry, looked up): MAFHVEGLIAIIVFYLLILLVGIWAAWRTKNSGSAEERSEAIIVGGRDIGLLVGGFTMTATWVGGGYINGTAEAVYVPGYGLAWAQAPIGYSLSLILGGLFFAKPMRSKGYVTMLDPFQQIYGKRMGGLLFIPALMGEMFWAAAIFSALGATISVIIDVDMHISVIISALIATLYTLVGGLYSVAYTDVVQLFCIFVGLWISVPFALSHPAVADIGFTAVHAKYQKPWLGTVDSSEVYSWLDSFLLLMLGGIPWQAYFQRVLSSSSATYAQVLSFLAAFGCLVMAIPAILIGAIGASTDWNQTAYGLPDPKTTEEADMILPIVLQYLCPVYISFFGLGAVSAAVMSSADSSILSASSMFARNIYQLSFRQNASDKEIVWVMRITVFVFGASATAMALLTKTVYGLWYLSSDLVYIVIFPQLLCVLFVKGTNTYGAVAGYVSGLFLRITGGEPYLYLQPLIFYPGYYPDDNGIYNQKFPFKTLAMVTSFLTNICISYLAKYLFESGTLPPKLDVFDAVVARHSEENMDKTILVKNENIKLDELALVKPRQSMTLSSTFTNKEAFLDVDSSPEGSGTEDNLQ
CHT PAM = allosteric activators of human choline transporter CHT; Q9GZV3; CHT-expressing cells, membrane potential dye, choline EC20; hits give high values; LV-AA mutant CHT in HEK293 cells; B-score at 10 µM; 310,000 tested, 0.49% active; AID 488977;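 active = initial fluorescence not abnormally high and integrated response B-score, plate-corrected, over 3 SD above library mean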
An asterisk follows results filed as active; i = inactive; nt = no result given. Hits are enriched below; roughly 2% of the tested compounds scored in any of these assays.

SMILES	TAG inh	Kir21 inh	CHT inh	CHT PAM
CCOC(=O)c1ccc(NC(=O)CCOc2ccccc2)cc1	8	1.8	i	i
Cc1c(C#N)c(N)c(C(=O)c2ccccc2)n1Cc1ccccc1	-13	-5.2*	i	i
CC1(C)CC(=O)C2=C(C1)NC(Nc1nc3ccccc3o1)=NC21CCCCC1	nt	-1.4	i	i
COc1ccc(OC)c(/C=C/C(=O)N(C)CC(=O)Nc2ccc(N3CCOCC3)cc2)c1	35	nt	nt	nt
N=c1n(CCN2CCCCC2)c2ccccc2n1CC(O)COc1ccccc1 (stereo unspecified)	8	-3.2	i	7.2*
CCOC(=O)c1c(C)[nH]c(C)c1S(=O)(=O)NCCc1cccs1	nt	-3.5	i	i
COC(=O)C1CCCCN1C(=O)c1cc(COc2cccc3cnccc23)on1 (stereo unspecified)	-13	1	i	i
N#C/C(=C\c1cccc(Br)c1)C(=O)N1CCCCC1	nt	-6.9*	i	i
O=C1C=C(NCCc2cc(Br)c(O)c(Br)c2)C(=O)c2ncccc21	53*	nt	nt	nt
CN(C(=O)COc1ccccc1C(=O)NCCOc1ccccc1)c1ccccc1	nt	-7.5*	i	i
CCCC(=O)N1CCN(c2nc(CC(C)C)c3c(c2C#N)CCC3)CC1	-9	-0.36	i	7*
CN(C)Cc1ccccc1Sc1cccc2ccccc12	nt	-5.3*	i	i
CC(C)Oc1cccc(C(=O)C2CCCN(C(=O)c3ccnn3C)C2)c1 (stereo unspecified)	2	1.1	i	i
COc1ccc(CCNC(=O)COC(=O)C23CC4CC(CC(C4)C2)C3)cc1	nt	-7.3*	i	i
CN1CCC(Oc2ccccc2Sc2ccc(C(F)(F)F)cc2)CC1	nt	-11*	i	i
CCCCCc1cc(=O)oc2c(C(CCN3CCCCC3)c3ccc(OC)cc3)c(OC)cc(OC)c12 (stereo unspecified)	111*	-1.5	i	i
CC(C)c1ccc2c(c1)CCC1C(C)(CN)CCCC21C (stereo unspecified)	nt	-6.1*	i	i
Cc1ccc(NC(=S)Nc2ccc(F)cc2)c(C)c1	nt	-0.26	i	i
CN(Cc1ccccc1O)CC1CCCN(CCc2ccc(Cl)cc2)C1 (stereo unspecified)	1	-15*	i	i
Cc1ccc(SCc2nc(-c3ccccc3)no2)cc1	-8	0.87	i	i
Cc1cccc(OCCCCNCc2ccccc2)c1	-10	-1.9	i	i
C[C@@H]1CN([C@@H](C)CO)C(=O)CCCn2nncc2CO[C@H]1CN(C)Cc1ccccc1C(F)(F)F	8	nt	nt	nt
CCC[C@H]1COCCS(=O)(=O)N1Cc1ccc(Br)cc1	nt	-6.1*	i	i
Oc1ccc(CCc2n[nH]c(=S)n2-c2ccc(F)cc2)cc1	-1	-0.8	i	i
Cc1cc(C)c(OCC(O)CNC(C)(C)C)c(C)c1 (stereo unspecified)	nt	-1.4	i	i
SMILES	TAG inh	Kir21 inh	CHT inh	CHT PAM
COc1cccc(NC(=O)CSc2nccn2-c2cccc(OC)c2)c1	-8	-1.5	i	i
Cc1cc(C)c(C(N)=O)c(SCC(=O)c2cc(C)n(-c3cc(C)on3)c2C)n1	-16	nt	nt	nt
Oc1ccc(Nc2ccnc3cc(Cl)ccc23)cc1	nt	1.8	i	i
CC(C)(C)OC(=O)NCCc1nnc(SCc2cccc(Cl)c2)o1	-13	-12*	i	i
Cc1cccc2sc(N(CCCN(C)C)C(=O)c3ccco3)nc12	23	-2.9	i	i
COc1ccc2[nH]c(=O)c(CN(Cc3nnnn3Cc3ccco3)C3CCCCC3)cc2c1	15	-4.5*	i	i
Cc1ccc(OCCCCN(C)Cc2ccccc2)c(Br)c1	-24	-13*	i	i
CCc1ccc(NC(=O)COc2ccc3c(c2)OCO3)cc1	-25	-0.38	i	i
C#CCNC(=O)C1=C[C@@H](c2ccccc2)C[C@@H](OCc2ccc(CO)cc2)O1	-71	-5.6*	i	i
O=C1CN(c2nc(-c3ccccc3)c3cc(Cl)ccc3n2)c2ccccc2N1	nt	0.39	i	i
CCCCCCn1c(C(C)NC(=O)c2ccco2)nc2ccccc21 (stereo unspecified)	-3	-9*	i	i
CCCN1CCC(=NNc2ccc(S(=O)(=O)N3CCOCC3)cc2[N+](=O)[O-])CC1	nt	0.12	i	i
Cc1cccc(N2CCN(C(=O)CCCCCn3c(=S)[nH]c4ccc(N5CCOCC5)cc4c3=O)CC2)c1C	nt	1.6	i	i
Cn1nnnc1N=N/C(=N/Nc1ccccc1)c1ccccc1	72*	-1.3	i	i
COc1ccc(C(c2nnnn2Cc2ccccc2)N2CCN(c3ccccc3)CC2)cc1 (stereo unspecified)	-5	0.05	i	i
CC(C)(C)OC(=O)NCCc1nnc(SCc2c(Cl)cccc2Cl)o1	nt	-3.8	i	i
COc1ccc(-n2cc(CNCCc3ncc(C)[nH]3)c(-c3ccccc3Cl)n2)cc1	nt	-4.8*	i	i
C/C(=C/c1ccccc1)C(=O)N1CCN(c2ccccc2F)CC1	-1	0.63	i	i
COc1ccc(Sc2ccccc2CN(C)C)cc1OC	-2	-2	i	i
COc1ccccc1CNS(=O)(=O)c1ccc(-c2cc(C)no2)cc1	nt	-2.1	i	6.4*
CC(C)NC(=O)CSc1nc(Cc2cccs2)nc2ccccc12	nt	-4.6*	i	i
Cc1ccccc1-c1nnc(SCCC(=O)N2CCOCC2)o1	-3	1	i	i
CNC(=O)CSc1nc2sccc2c(=O)n1-c1ccccc1	nt	0.78	i	i
Cc1cccc(CSc2nnc(CCNC(=O)OC(C)(C)C)o2)c1	-8	-6.8*	i	i
CC(=O)Nc1ccc(NC(=O)CCCN2C(=O)C(c3ccccc3)Oc3cccnc32)cc1 (stereo unspecified)	-3	nt	nt	nt
SMILES	TAG inh	Kir21 inh	CHT inh	CHT PAM
CCOc1ccc(-n2c(Cc3ccccc3)nnc2SCc2c(C)noc2C)cc1	1	-3.1	i	i
O=C1CN(C(=O)Cn2ncc(Cl)c(Cl)c2=O)c2ccccc2N1	69*	-0.05	nt	nt
C[C@]12C(=O)N(c3ccc(F)cc3)C(=O)N1[C@H]1c3ccccc3OC[C@@H]1[C@H]2c1ccccc1	20	nt	nt	nt
CCOc1ccc2nc(N/C(N)=N/S(=O)(=O)c3ccc(C)cc3)nc(C)c2c1	6	nt	nt	nt
CCOc1ccc(NC(=O)COC(=O)CCS(=O)(=O)c2ccc(C)cc2)cc1	-5	0.04	i	i
CCc1ccc2nc(SCC(=O)N3CC(=O)Nc4ccccc43)c(C#N)cc2c1	51*	-0.21	i	i
CC(C)Oc1ccc(NC(=O)c2ccncc2)cc1	-34	-1.5	i	i
CSCCOC(=O)c1[nH]c2c(c1C)C(=O)CC(c1ccco1)C2 (stereo unspecified)	56*	2.2	i	i
O=C1CSC(c2cccc([N+](=O)[O-])c2)N1Cc1ccccc1 (stereo unspecified)	nt	-4.5*	i	i
COc1ccc(N2CC(C(=O)NCCc3ccc(Cl)cc3)CC2=O)c(OC)c1 (stereo unspecified)	-2	-0.46	i	i
COc1cccc(CNc2cc(CSc3ccc(Cl)cc3)nc(C)n2)c1	7	-7.7*	i	i
OC(CNCCc1ccccc1)COc1ccc(OCC(O)CNCCc2ccccc2)cc1 (stereo unspecified)	129	-11*	i	i
